# In all, about 7,400 compounds went through this assay and about 4,100 (55%) were called active. So high a share suggests a set chosen from earlier hits. Only a sample is shown. Unmarked numbers belong to inactive results.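 How the source made its calls: active means inhibition of yeast growth at or above a set limit in either of two repeat tests at 20 µM; inactive means the rest.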
# Experiment: growth inhibitors of tim10-1 mutant yeast, confirmation, single concentration, luminescence, S. cerevisiae (AID 463213)
# Settings: S. cerevisiae tim10-1 ts strain growth, BacTiter-Glo, 24 h; at 20 µM; hits give high values
row,Compound,inhibition
1,N#CC1=C(N)Oc2c(c(=O)oc3ccccc23)C1c1ccccc1OC(=O)c1cccs1 (stereo not given),22.8%
2,COc1cccc(N2C(=O)NC(=O)/C(=C\c3ccc([N+](=O)[O-])s3)C2=O)c1,76.5% (active)
3,O=C1NC(=O)N(c2ccccc2)C(=O)/C1=C/c1ccc([N+](=O)[O-])s1,75.3% (active)
4,CCCCCn1c(=O)c(C(=O)Nc2c(C)n(C)n(-c3ccccc3)c2=O)c(O)c2ccccc21,6.15%
5,Cc1nc2ccccn2c1P(=S)(N1CCCCC1)N1CCCCC1,38.4% (active)
